Experimental data: PubChem BioAssay AID1053188 (Broad Institute, 2014)
Values joined by “and” are separate entries in the source; they are usually repeats but may differ in a detail not shown here. Identical values can stand only once. About 780 (0.94%) of roughly 83,000 compounds were called active. The sample holds actives, similar compounds and a random draw of the others, so the mix is not that of the screen.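 Rule for the calls: active = mean inhibition of at least 50% with a set share of replicates also reaching that level; inconclusive = no clear call, values can overlap the other calls; inactive = the rest.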

Experiment: inhibitors of CD40-induced NF-kB signaling, primary screen, BL2 cells, luciferase reporter, single point (AID 1053188);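 note: 0% = neutral control wells and 100% = IKK inhibitor VII at 50 µM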
Settings: CD40L-induced, 4 h, stronger effect = higher value; at 10 µM unless noted

SMILES	inhibition
O=C(Cn1cnc([N+](=O)[O-])n1)NCCc1ccccc1	-4.08% (inactive)
Cc1cccn2c(CNCC(C)Oc3cccnc3)c(C(=O)N3CCOCC3)nc12 (stereo not given)	9.25% (inactive)
Cc1ccc(S(=O)(=O)N2CCN(C(=O)COC(=O)CNC(=O)c3ccc(C(C)(C)C)cc3)CC2)c(C)c1	-31.5% (inactive)
COc1cc(C(=O)Nc2ncccc2C)ccc1OCC(=O)N1CCOCC1	6.83% (inactive)
COc1ccc(C#Cc2ccc([C@H]3[C@@H](CO)N4CCCCN(S(=O)(=O)c5cn(C)cn5)C[C@H]34)cc2)cc1	66.3% [at 25 µM] (active)
CN1C(=O)c2cc(NC(=O)c3cccc(F)c3)ccc2OC[C@@H]2O[C@@H](CC(=O)NCC3CCCCC3)CC[C@H]21	28.6% [at 25 µM] (inactive) and 23.2% [at 25 µM] (inactive)
COc1ccc(NC(=O)N2CCCC(c3nc(-c4ccc(F)cc4)no3)C2)cc1 (stereo not given)	-2.8% (inactive)
N#C[C@@H]1[C@H](c2ccc(C#CC3CCCCC3)cc2)[C@@H](CO)N1S(=O)(=O)c1ccccc1	51.3% (active)
Cc1ccc(S(=O)(=O)c2ccc(Oc3ccccc3)cc2)cc1	1.57% (inactive)
CN1C(=O)c2cc(NS(=O)(=O)CC(F)(F)F)ccc2OC[C@H]2O[C@@H](CC(=O)NCc3ccc(Cl)c(Cl)c3)CC[C@@H]21	-2.48% [at 25 µM] (inactive)
CC(NC(=O)c1ccccc1)C(=O)Nc1ccccc1 (stereo not given)	3.04% (inactive)
N/C(=N\OC(=O)Cc1ccc([N+](=O)[O-])cc1)c1ccccn1	64.7% (active)
CCc1ccc(C(=O)C(C)OC(=O)CN2C(=O)NC3(CCCC3)C2=O)cc1 (stereo not given)	-8.47% (inactive)
O=C(Nc1ccc([N+](=O)[O-])cc1)OCCc1ccccn1	-49.3% (inactive)
CCOc1ccc(S(=O)(=O)NCCC(=O)N2CCCCCCC2)cc1	7.35% (inactive)
O=C(Nc1ccccc1)Nc1nc2ccccc2s1	-102% (inactive)
CN(C)CCNC(=O)c1ccc(Cl)c2cc3ccccc3nc12	80.1% (active)
NC(N)=N/N=C/c1ccc(OCc2ccc(Cl)cc2Cl)cc1	83.8% (active)
C[C@@H]1CN([C@@H](C)CO)C(=O)c2cc(C#CCc3ccccc3)cnc2O[C@@H]1CN(C)C(=O)C1CCOCC1	65% [at 25 µM] (active)
O=C(CCC(=O)c1cccs1)NC1CCCCCC1	-60% (inactive)
O=C(Nc1ccccc1)c1nnsc1S(=O)(=O)c1ccc(Cl)cc1	96.6% (active)
N#C[C@@H]1[C@@H](c2ccc(C#Cc3cccc(F)c3)cc2)[C@@H](CO)N1C(=O)C1CCC1	-11.1% (inactive)
COc1cccc(NC(=O)CN(C)CC(=O)Nc2ccc3c(c2)CCC3)c1	8.15% (inactive)
COc1ccc2ccccc2c1CNc1nnnn1C	-1.14% (inactive)
O=C(Nc1nnc(Cc2ccccc2)s1)c1cnccn1	-14% (inactive)
CCOc1ccc(NC(=O)NNC(=O)c2ccc(Cl)cc2Cl)cc1	10.3% (inactive)
COc1ccc(C(=O)Nc2ccccc2C(=O)N/N=C/c2ccccc2OC)cc1	53.7% (active)
COCCCN(C(=O)CSCc1ccc(C)cc1)c1c(N)n(Cc2ccccc2)c(=O)[nH]c1=O	10% (inactive)

SMILES	inhibition
COc1ccc(NS(=O)(=O)c2ccc(N3CCOCC3)c(NC(=O)/C=C/C(=O)O)c2)cc1	2.43% (inactive)
Cc1ccc(S(=O)(=O)N(C)CC(=O)NCCc2c[nH]c3ccccc23)cc1	12.5% (inactive)
O=C(COC(=O)c1ccc2c(c1)OCCO2)NCc1ccccc1Cl	-15% (inactive)
OCCN1CCN(CCO)C1=S	4.32% (inactive)
COc1ccc(-c2ccc(C3[C@@H]4CN(S(=O)(=O)c5cn(C)cn5)C[C@H]3N4)cc2)cc1 (stereo not given in full)	-4.84% (inactive)
O=C(Nc1ccc(N2CCCCC2)cc1)c1cc(S(=O)(=O)N2CCOCC2)ccc1F	-16.8% (inactive)
O=C(NCC1CCCO1)c1ccc(S(=O)(=O)Nc2ccc(F)cc2)cc1 (stereo not given)	7.17% (inactive)
CCCN(CC(=O)Nc1ccccc1C)C(=O)c1ccc(OCC(=O)N2CCOCC2)c(OCC)c1	23.3% (active)
CS(=O)(=O)N1[C@H](C#N)[C@H](c2ccc(C#CC3CCCC3)cc2)[C@H]1CO	-13.6% [at 25 µM] (inactive)
O=C(Nc1cccc(-c2cscn2)c1)C1CCN(Cc2ccsc2)CC1	-0.734% (inactive)
CCCNC(=O)c1ccc(Cl)c(Cl)c1	0.458% (inactive)
Cc1ccc(CNC(=O)COC(=O)C2CCC2)cc1	-4.82% (inactive)
O=C(Nc1ccc2c(c1)OCCO2)c1ccncc1	-42.5% (inactive)
C[C@@H]1C(=O)N[C@H](c2ccc3c(c2)OCO3)CC=CC[C@H](C)Oc2ccccc2C(=O)N1C (mixture of isomers)	3.83% [at 25 µM] (inactive)
CC(C)N(C(=O)CN1CCN(S(=O)(=O)c2ccc(Br)s2)CC1)C(C)C	3.09% (inactive)
COc1ccccc1CNC(=O)COC(=O)CNS(=O)(=O)c1ccc(NC(C)=O)cc1	5.75% (inactive)
Cc1noc(C)c1S(=O)(=O)Nc1ccc2c(c1)C(=O)N([C@@H](C)CO)C[C@@H](C)[C@H](CN(C)C(=O)Nc1cccc3ccccc13)OCCCC[C@H](C)O2	8.4% [at 25 µM] (inactive)
N#C[C@@H]1[C@H](c2ccccc2-c2ccccc2)[C@H](CO)N1c1ncc(-c2ccccc2)s1	-4.27% [at 25 µM] (inactive)
CC(C)NC(=O)N(C)C[C@H]1Oc2ccc(N(C)C)cc2CC(=O)N(C)C[C@@H]1C	6.49% (inactive)
COc1cc(OC)cc(C(=O)N[C@H](C(=O)NNC(=O)c2ccc(Br)cc2)C(C)C)c1	-11.4% (inactive)
Cc1ccc(/C([O-])=C(/C(=S)NCc2ccco2)[n+]2ccccc2)cc1[N+](=O)[O-]	4.58% (inactive)
CN(C)C(=O)c1ccc(-c2ccc(C3[C@@H]4CN(C(=O)Nc5ccccc5)C[C@H]3N4)cc2)cc1 (stereo not given in full)	8.08% [at 25 µM] (inactive)
Cc1cc(C)c2nc(N3CCC(C(=O)NCCN4CCOCC4)CC3)sc2c1	-16.5% (inactive)
Cn1c(-c2ccco2)nc2cc3ccccc3cc21	50.6% (active)
COc1ccc2c(c1)c1ncn(Cc3ccccn3)c(=O)c1n2C	56.2% (active)
O=C(Nc1ccc(Cl)cc1)Nc1nnc(/C=C/c2ccccc2)s1	-0.929% (inactive)
C[C@H]1CN([C@@H](C)CO)C(=O)CCCn2cc(nn2)CO[C@H]1CN(C)C(=O)Nc1cccc(C(F)(F)F)c1	3.26% [at 25 µM] (inactive)
